One assay deals with Albumin (Bos taurus) (UniProt P02769). In words: bovine serum albumin binders on microarray, profiling panel, artefact control for SMM control protein annotation, biochemical, small-molecule microarray, Alexa647 label, 635/667 nm fluorescence (AID 1118).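 Further: score merges 667 nm emission intensity and signal-to-noise per printed compound spot.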 To be noted: BSA-A647 binding, fluorescence 635 nm, higher = more signal.
The nature of assay [1]: small-molecule microarray binders of probe aXIP, primary screen, biochemical, NeuroSMM set, 635/667 nm fluorescence (AID 1119).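 Further: probe is the protein aXip251-270 applied at 1 µg/mL to compound-printed slides; binding of probe to printed compounds measured as 667 nm fluorescence plus signal to noise.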 To be noted: higher = more signal, called active from +8 up or from −8 down.
Assay [2] is described as follows: small-molecule binders of probe aNOTCH3, primary screen, biochemical, small-molecule microarray, 635/667 nm fluorescence (AID 1120).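 Further: probe is a biotin-tagged antibody raised against NOTCH3 rather than NOTCH3 protein; score merges spot fluorescence near 667 nm with spot signal to noise.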 To be noted: higher = more signal.
Assay [3] is described as follows: small-molecule binders of probe aNOTCH2, primary screen, biochemical, small-molecule microarray, 635/667 nm fluorescence (AID 1121).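 Further: score merges feature fluorescence read at 667 nm with its signal to noise.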 To be noted: higher = more signal.
The target of assay [4] is Carbonic anhydrase 2 (Homo sapiens) (UniProt P00918). Put plainly: CAII small-molecule binders, profiling panel, biochemical, small-molecule microarray, Alexa647-labelled CAII (AID 1122). To be noted: CAII-A647 binding fluorescence, higher = more signal.
Assay [5] can be described thus: COS7 lysate on small-molecule microarray, probe aHis, 635 nm (AID 1123).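 Further: z-score combines 667nm fluorescence intensity with signal-to-noise per printed compound spot.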 To be noted: COS7 cell lysate, fluorescence, higher = more signal.
Assay [6] in a line: compound binding in COS7 lysate, probe aLAP1, primary screen, cell lysate, small-molecule microarray (AID 1124).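 Further: lysate comes from COS7 cells expressing LAP1 and is applied at 0.3 µg/mL; score merges spot fluorescence near 667 nm with signal-to-noise over triplicate slides.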 To be noted: probe aLAP1, fluorescence, higher = more signal.
For a further assay, the system named is Sam68 (KHDRBS1). Put plainly: Sam68 small-molecule binders, primary screen, biochemical, small-molecule microarray, 635 nm fluorescence (AID 1125).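 Further: score merges 667 nm channel intensity with signal to noise over triplicate slides.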 To be noted: small-molecule microarray binding, higher = more signal.
Assay [7] deals with Chordin-like protein 2 (CHRDL2). Put plainly: CHRDL2 small-molecule binders, primary screen, biochemical, small-molecule microarray, 635 nm fluorescence (AID 1126).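 Further: printed compound slides probed with Chrdl2 protein at 4 µg/mL for 1 h at 4 C; score merges 667 nm emission intensity with signal to noise over three replicate slides.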 To be noted: small-molecule microarray binding, fluorescence 635 nm; higher = more signal.
For assay [8], the target named is Concanavalin-A (Canavalia ensiformis) (UniProt P02866). In words: ConA small-molecule binders, primary screen, artefact control for SMM control protein annotation, biochemical, small-molecule microarray, Alexa647 label, 635 nm (AID 1127).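 Further: z combines 667 nm emission intensity with signal-to-noise across three replicate slides.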 To be noted: ConA-A647 binding fluorescence, higher = more signal.

The source made the active and inactive calls.

Concanavalin-A (Canavalia ensiformis), sequence (P02866 whole entry, looked up): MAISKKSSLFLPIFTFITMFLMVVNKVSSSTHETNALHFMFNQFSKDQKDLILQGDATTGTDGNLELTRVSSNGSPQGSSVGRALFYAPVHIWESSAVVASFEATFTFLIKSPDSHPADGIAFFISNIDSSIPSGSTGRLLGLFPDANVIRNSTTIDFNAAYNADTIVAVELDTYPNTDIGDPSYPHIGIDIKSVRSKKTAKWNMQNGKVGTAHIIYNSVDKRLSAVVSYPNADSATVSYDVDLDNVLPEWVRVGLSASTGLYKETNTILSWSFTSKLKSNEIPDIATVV
Albumin (Bos taurus), sequence (P02769 whole entry, looked up): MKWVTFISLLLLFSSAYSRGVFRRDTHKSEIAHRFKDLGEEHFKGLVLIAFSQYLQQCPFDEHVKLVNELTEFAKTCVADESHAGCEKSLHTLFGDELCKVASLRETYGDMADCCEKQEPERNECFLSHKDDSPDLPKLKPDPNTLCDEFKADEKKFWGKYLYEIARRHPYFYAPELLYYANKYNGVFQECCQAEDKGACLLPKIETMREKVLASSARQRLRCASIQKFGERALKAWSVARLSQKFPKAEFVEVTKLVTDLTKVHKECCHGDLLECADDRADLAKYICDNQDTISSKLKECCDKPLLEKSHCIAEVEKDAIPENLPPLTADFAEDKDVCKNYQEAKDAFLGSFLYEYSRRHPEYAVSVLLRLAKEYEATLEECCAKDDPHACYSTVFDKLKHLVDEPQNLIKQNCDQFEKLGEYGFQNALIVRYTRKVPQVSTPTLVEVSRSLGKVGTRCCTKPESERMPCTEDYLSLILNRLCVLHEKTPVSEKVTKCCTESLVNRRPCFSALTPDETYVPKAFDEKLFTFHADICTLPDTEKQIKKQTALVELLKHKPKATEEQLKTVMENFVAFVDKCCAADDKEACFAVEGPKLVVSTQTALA

`CC(C)C[C@H]1NC(=O)[C@@]23C(=O)N[C@@H](Cc4ccccc4)C2[C@H](C)[C@@]2(C)O[C@H]2C3/C=C/C/C=C\CNC(=O)[C@H](Cc2ccccc2)NC1=O` (stereo not given in full): the composite z-score in the assay with Albumin (Bos taurus) is -0.188; in assay [2], -0.0377; in assay [3], -0.115; in assay [4], 0.254; in assay [5] it was 0.19; in [6] it was -0.108. For the same compound, the results for the composite z-score (in the assay on Sam68 (KHDRBS1); in [7]; in [8]) were 0.791, 0.696 and 0.205, respectively. In assay [1], the composite Z-score is -0.311 (inactive).

For the compound `CN(C)C(=O)[C@]1(Cc2ccccc2CN=[N+]=[N-])N=C(c2ccc(OCCCO)cc2)O[C@@H]1c1ccccc1CN=[N+]=[N-]`, the composite z-score is 0.933 with Albumin (Bos taurus); 0.442 in assay [2]; -0.0508 in assay [3]; 0.545 in [4]; 2.72 in [5]; 0.751 in assay [6]. Further, the results for the composite z-score (with Sam68 (KHDRBS1); in assay [7]; in [8]) were 1.32, -0.223 and 0.758, respectively. Moreover, in assay [1], the composite Z-score was -0.384 (inactive).

On to `OC([C@@H]1CC(c2ccccc2)=NO1)[C@H]1CC(c2ccccc2)=NO1` (stereo not given in full), for which the composite z-score in the assay with Albumin (Bos taurus) was 0.558; in [2], -0.0465; in [3], -0.0859; in assay [4], -0.11; in [5], -0.262; in [6] it was -0.105. Also, the composite z-score in the assay with Sam68 (KHDRBS1) is -0.285; in [7], 0.191; in [8], -0.363. The composite Z-score in assay [1] was -0.227 (inactive).

As for `[N-]=[N+]=NCc1ccccc1C[C@]1(C(=O)N2CCOCC2)N=C(c2ccc(OCCCO)cc2)O[C@H]1c1ccccc1N=[N+]=[N-]`, the composite z-score was 0.889 with Albumin (Bos taurus); 0.311 in [2]; -0.0301 in assay [3]; 0.53 in [4]; 2.53 in assay [5]; 0.798 in assay [6]. The composite z-score with Sam68 (KHDRBS1) amounted to 1.34; in assay [7], 0.519; in assay [8], 1.04. For the same compound, the composite Z-score in assay [1] was -0.235 (inactive).

For `CCCC#C[Si](O[C@H](CC)c1cn([C@H](CO)Cc2ccccc2)nn1)(C(C)C)C(C)C`, the composite z-score with Albumin (Bos taurus) is 0.868; in assay [2], -0.108; in assay [3] it was -0.0986; in [4], 0.667; in assay [5] it was 0.516; in assay [6], -0.126. The results for the composite z-score (in the assay on Sam68 (KHDRBS1); in assay [7]; in [8]) were 0.838, 0.322 and 0.632, respectively. Also, the composite Z-score in assay [1] was -0.483 (inactive).

Regarding `CCCN1C(=O)[C@]2(CCS(=O)(=O)c3ccccc3)N=C(c3ccc(OCCCO)cc3)O[C@@H]2c2ccccc21`, the composite z-score was 0.414 with Albumin (Bos taurus); -0.0328 in [2]; -0.0995 in assay [3]; 0.276 in assay [4]; 1.15 in [5]; -0.031 in assay [6]. Further, the figures for the composite z-score (in the assay with Sam68 (KHDRBS1); in assay [7]; in [8]) were 1.29, 0.359 and 0.414, respectively. Further, in assay [1], the composite Z-score is -0.0745 (inactive).

On to `C=CCN1C(=O)[C@]2(O[C@H](CCO)[C@@H]([Si](C)(C)c3ccc(OC)cc3)[C@@H]2C)c2cc(N3CCCCC3=O)ccc21`, for which the composite z-score with Albumin (Bos taurus) is 0.694; in [2] it was 0.135; in assay [3], -0.106; in assay [4] it was 0.163; in [5] it was 1.86; in assay [6], 0.279. The composite z-score was 1.28 with Sam68 (KHDRBS1), 0.122 in assay [7] and 0.877 in assay [8]. Besides, in [1], the composite Z-score was 0.801 (inactive).

With `COc1ccc(C(=O)O[C@H]2CC[C@]3(C)C4=C(CCC3C2(C)C)[C@]2(C)CC[C@H]([C@H](C)CCCC(C)C)[C@@]2(C)CC4)cc1` (stereo not given in full), the composite z-score with Albumin (Bos taurus) is 0.12; in [2], 0.236; in [3] it was -0.149; in assay [4], -0.008; in [5], 0.688; in assay [6], 0.064. In addition, the composite z-score in the assay with Sam68 (KHDRBS1) was 0.154; in [7], 0.575; in assay [8], 0.447. In [1], the composite Z-score is -0.482 (inactive).

As for `O=C1OCC=C[C@H]2OC34C=CCN(CCN5CCOCC5)C(=O)[C@H]3N(CCCO)C(=O)[C@@H]4[C@@H]12` (stereo not given in full), the composite z-score is 0.416 in the assay with Albumin (Bos taurus); -0.206 in assay [2]; -0.122 in [3]; -0.0692 in assay [4]; 0.357 in assay [5]; -0.126 in assay [6]. In addition, the composite z-score in the assay with Sam68 (KHDRBS1) was 0.356; in [7], 0.0732; in assay [8], 0.551. For the same compound, the composite Z-score in assay [1] is 0.103 (inactive).

Consider `NCCCCCNC(=O)[C@@H]1C[C@@H]2C(=O)N[C@@H](Cc3ccccc3)C(=O)N2[C@@H]1c1cccc(OCCO)c1`, for which the composite z-score was 0.654 with Albumin (Bos taurus); 0.0087 in assay [2]; -0.112 in [3]; 0.698 in [4]; 1.18 in assay [5]; 0.463 in assay [6]. The values for the composite z-score (in the assay on Sam68 (KHDRBS1); in assay [7]; in assay [8]) were 0.861, -0.0335 and 1.05, respectively. Also, in assay [1], the composite Z-score is 0.376 (inactive).

`CC(C)(C)OC(=O)CC[C@@]1(C(=O)NCCN2CCOCC2)N=C(c2ccc(OCCCO)cc2)O[C@@H]1c1ccccc1N=[N+]=[N-]`: the composite z-score worked out at 0.641 with Albumin (Bos taurus); 0.375 in assay [2]; 0.103 in assay [3]; 0.742 in assay [4]; 1.81 in [5]; 0.0412 in [6]. The composite z-score in the assay on Sam68 (KHDRBS1) was determined as 1.33; in [7], 0.178; in assay [8], 0.289. Besides, in assay [1], the composite Z-score was 0.393 (inactive).

`C=CCC(OC(C)=O)[C@@H]1[C@@H](N(Cc2cccc3ccccc23)C(=O)c2ccc(-c3ccccc3)cc2)c2cc(OCCCO)ccc2N1C(=O)Cc1ccc(OC)cc1` (stereo not given in full): the composite z-score with Albumin (Bos taurus) is 0.173; in assay [2], -0.0232; in assay [3], -0.143; in assay [4] it was 0.0745; in assay [5], 0.0863; in [6], -0.0691. Moreover, the composite z-score was -0.0453 with Sam68 (KHDRBS1), -0.147 in [7] and 0.0866 in assay [8]. The composite Z-score in assay [1] was -0.829 (inactive).

In the case of `C=CCOC(=O)[C@H]1[C@@H]2C(=O)O[C@@H](c3ccccc3)[C@@H](c3ccccc3)N2[C@@H](c2ccc(OCCOC(=O)[C@@H]3C[C@@H]4C(=O)N5CCC[C@H]5C(=O)N4[C@@H]3c3cccc(OCCO)c3)cc2)[C@]12C(=O)Nc1ccccc12`, the composite z-score is -0.292 with Albumin (Bos taurus); 0.336 in [2]; 0.0087 in assay [3]; 0.192 in assay [4]; 1.73 in assay [5]; 0.383 in assay [6]. Further, the composite z-score was determined as 1.29 in the assay on Sam68 (KHDRBS1), 0.902 in assay [7] and 1.17 in [8]. Moreover, the composite Z-score in assay [1] is 0.594 (inactive).

On to `COC(=O)[C@@]1(Cc2ccc(OC)cc2)[C@H]2c3cc(C(=O)N(C)C)n(Cc4cccc5ccccc45)c3C[C@H]2CN1C(=O)c1ccccc1`, for which the composite z-score is 1.02 in the assay with Albumin (Bos taurus); 0.726 in [2]; 0.624 in assay [3]; 0.753 in [4]; 3.03 in [5]; 0.506 in assay [6]. Further, the composite z-score was 0.432 in the assay on Sam68 (KHDRBS1), 0.0735 in [7] and 0.976 in assay [8]. For the same compound, the composite Z-score in [1] was 0.0388 (inactive).

(Values after PubChem BioAssay.)
